The source of these data is PubChem BioAssay (NCI).

Test systems include NCI-H23 lung; NCI-H226 lung; NCI-H322M lung; HOP-62 NSCLC; NCI-H460 lung; HOP-92 NSCLC; NCI-H522 lung; A549/ATCC NSCLC; 786-0 renal; COLO 205 colon; DU-145 prostate; K-562 leukemia; MALME-3M melanoma; MDA-MB-231 breast; RXF 393 renal; SF-268 CNS; SF-295 CNS; SF-539 CNS; UACC-257 melanoma; M14 melanoma.
Common to all, as to test: NCI-60 one-dose screen, 48 h (100 = growth as untreated, 0 = no growth, -100 = all killed)
Common to all, as to settings: 10 µM unless noted

The panel holds about 83,000 compounds, 20% with a hit somewhere; the sample as a whole holds those more often.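 In brief: 96-well plates, 48 h treatment, single concentration, percent growth endpoint.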 Unmarked numbers belong to inactive results. Calls of active or inactive are those of the source. The calls were made as follows: active = growth percent below 10; inactive = the rest.

On to `CN1CCN(CCCCCC(=O)Nc2nc(-c3cccc(NS(=O)(=O)c4cccc5c(N(C)C)cccc45)c3)cs2)CC1`, for which the growth was 65.2% with NCI-H23 lung; 85.9% with NCI-H226 lung; 96% with NCI-H322M lung; 90.3% in the test with HOP-62 NSCLC; 79.3% in the test on NCI-H460 lung; 32.4% with HOP-92 NSCLC. Also, the growth was 91.8% in the test with NCI-H522 lung; 70.9% with A549/ATCC NSCLC; 79% in the test with 786-0 renal; 82.4% with COLO 205 colon; 84.8% in the test with DU-145 prostate; 7.02% (active) with K-562 leukemia. Further, the growth was 17.5% in the test on MALME-3M melanoma; 68.8% with MDA-MB-231 breast; 50.9% with RXF 393 renal; 90.9% in the test with SF-268 CNS; 35.6% in the test on SF-295 CNS; 58.2% in the test with SF-539 CNS. The growth with UACC-257 melanoma was 42.7%; with M14 melanoma, -28.7% (active).
Regarding `O=[N+]([O-])c1ccc(NC(=S)NNC(=S)Nc2ccc(F)cc2)cc1`, the growth in the test on NCI-H23 lung is 89.6%; in the test with NCI-H226 lung, 94.2%; with NCI-H322M lung it was 76.9%; in the test on HOP-62 NSCLC, 97%; in the test on NCI-H460 lung, 90.9%; in the test with HOP-92 NSCLC, 72.9%. In addition, the growth in the test with NCI-H522 lung is 70.1%; in the test with A549/ATCC NSCLC it was 88.2%; in the test with 786-0 renal, 97.3%; in the test on COLO 205 colon it was 115%; with DU-145 prostate it was 105%; with K-562 leukemia it was 49.8%. Further, the growth in the test on MALME-3M melanoma was 90.1%; in the test with MDA-MB-231 breast, 92.4%; in the test on RXF 393 renal it was 104%; in the test with SF-268 CNS, 95.1%; in the test on SF-295 CNS, 82.3%; in the test on SF-539 CNS, 94.9%. Also, the growth with UACC-257 melanoma is 97.8%; with M14 melanoma it was 92.1%.
Regarding `COc1ccc(C2c3[nH]c4ccc(Cl)cc4c3CCN2c2oc(CO)nc2C#N)cc1` (stereo not given), the growth with NCI-H23 lung was 69.9%; in the test on NCI-H226 lung, 60%; in the test on NCI-H322M lung, 70.4%; with HOP-62 NSCLC, 53.5%; in the test with NCI-H460 lung, 22.9%; in the test with HOP-92 NSCLC, 53.3%. Further, the growth is 31.7% with NCI-H522 lung; 38.1% in the test on A549/ATCC NSCLC; 64.6% in the test on 786-0 renal; 40.5% in the test on COLO 205 colon; 57.3% in the test with DU-145 prostate; 19.5% in the test on K-562 leukemia. Also, the growth is 72.1% with MALME-3M melanoma; 59.7% in the test on MDA-MB-231 breast; 62.8% with RXF 393 renal; 53.6% with SF-268 CNS; 45.6% with SF-295 CNS; 40.3% with SF-539 CNS. Besides, the growth is 67.5% in the test with UACC-257 melanoma and 53.5% in the test on M14 melanoma.
As for `C=C(C)[C@@H]1CC[C@]2(C(=O)O)CC[C@]3(C)[C@H](CC[C@@H]4[C@@]5(C)C/C(=C/c6ccccn6)C(=O)C(C)(C)[C@@H]5CC[C@]43C)[C@@H]12`, the growth is 38.6% in the test with NCI-H23 lung; 39.9% in the test with NCI-H226 lung; 44.3% in the test on NCI-H322M lung; 36.3% with HOP-62 NSCLC; 16.1% with NCI-H460 lung; 34.7% in the test on HOP-92 NSCLC. Besides, the growth in the test with NCI-H522 lung is 24.1%; in the test with A549/ATCC NSCLC, 16.5%; in the test with 786-0 renal it was 51.1%; with COLO 205 colon, 54.7%; with DU-145 prostate, 45.5%; in the test on K-562 leukemia it was 29.3%. In addition, the growth in the test on MALME-3M melanoma was 72.5%; with MDA-MB-231 breast, 61.7%; in the test with RXF 393 renal, 62.1%; in the test with SF-268 CNS, 51.5%; in the test with SF-295 CNS, 34%; in the test on SF-539 CNS, 46.8%. Also, the growth with UACC-257 melanoma is 46.5%; in the test with M14 melanoma it was 59%.
For the molecule `COc1ccc(/C=N\NC(=O)c2cnn(CC(O)c3ccccc3)c2N)cc1OCc1ccc(Cl)cc1` (stereo not given), the growth was 74.7% in the test on NCI-H23 lung; 90.7% in the test with NCI-H226 lung; 85% in the test on NCI-H322M lung; 84.1% with HOP-62 NSCLC; 44.3% in the test with NCI-H460 lung; 86% in the test with HOP-92 NSCLC. For the same molecule, the growth with NCI-H522 lung was 92.7%; with A549/ATCC NSCLC, 62.9%; with 786-0 renal, 96.2%; with COLO 205 colon, 72.8%; in the test on DU-145 prostate it was 55.3%; in the test with K-562 leukemia it was 60.2%. Besides, the growth is 65.2% in the test on MALME-3M melanoma; 67% in the test with MDA-MB-231 breast; 41.8% with RXF 393 renal; 91.6% with SF-268 CNS; 56.9% with SF-295 CNS; 69.4% with SF-539 CNS. Moreover, the growth is 85% in the test on UACC-257 melanoma and 68.4% with M14 melanoma.
With `CCCC[n+]1ccc(SCC(=O)n2ccc3ccccc32)c2ccccc21`, the growth in the test with NCI-H23 lung was 74.5%; in the test with NCI-H226 lung, 71.1%; with NCI-H322M lung, 96.4%; in the test with HOP-62 NSCLC it was 103%; in the test with NCI-H460 lung, 97.8%; in the test with HOP-92 NSCLC, 138%. Also, the growth was 83.2% in the test with NCI-H522 lung; 87.5% with A549/ATCC NSCLC; 106% in the test on 786-0 renal; 99.8% with COLO 205 colon; 94.6% in the test on DU-145 prostate; 66.9% in the test on K-562 leukemia. Also, the growth in the test on MALME-3M melanoma is 95.9%; with MDA-MB-231 breast, 92.4%; in the test on RXF 393 renal, 94.9%; with SF-268 CNS, 101%; with SF-295 CNS, 96.5%; in the test on SF-539 CNS, 103%. Further, the growth with UACC-257 melanoma was 95.7%; in the test on M14 melanoma it was 98.8%.
For `CNC(=O)c1cc(N2CCc3cc(NC(=O)Nc4ccc(N5CCOCC5)c(C(F)(F)F)c4)ccc32)ccn1`, the growth was 18.7% with NCI-H23 lung; 35.2% with NCI-H226 lung; 56.2% in the test on NCI-H322M lung; 12.1% in the test with HOP-62 NSCLC; 9.77% (active) with NCI-H460 lung; 14.1% with HOP-92 NSCLC. Moreover, the growth with NCI-H522 lung is 45.8%; in the test on A549/ATCC NSCLC it was 43.7%; in the test on 786-0 renal, 27.3%; in the test on COLO 205 colon, 26.7%; in the test on DU-145 prostate it was 27.2%; with K-562 leukemia, 7.92% (active). The growth in the test with MALME-3M melanoma is 25.8%; with MDA-MB-231 breast it was 47.6%; with RXF 393 renal, -6.79% (active); with SF-268 CNS, 47.8%; in the test with SF-295 CNS it was -21% (active); in the test on SF-539 CNS, 24.1%. For the same molecule, the growth with UACC-257 melanoma is 59.1%; with M14 melanoma, 17%.
In the case of `NC(=O)c1ncn2c(=O)n(CCF)nnc12`, the growth in the test with NCI-H23 lung was 94.5%; with NCI-H226 lung, 68.5%; with NCI-H322M lung it was 78%; in the test on HOP-62 NSCLC, 53.5%; in the test with NCI-H460 lung, 54.9%; in the test with HOP-92 NSCLC, 99.3%. Besides, the growth in the test on NCI-H522 lung is 82.7%; in the test with A549/ATCC NSCLC, 99%; in the test on 786-0 renal, 61.3%; in the test on COLO 205 colon it was 57.4%; with DU-145 prostate, 38.6%; with K-562 leukemia, 26.7%. The growth is 72.8% in the test on MALME-3M melanoma; 66.8% in the test on MDA-MB-231 breast; 96.6% in the test with RXF 393 renal; 57.3% in the test on SF-268 CNS; 34.7% in the test on SF-295 CNS; 63.9% in the test with SF-539 CNS. Also, the growth is 80.9% with UACC-257 melanoma and 33.9% in the test on M14 melanoma.
